G9a block = qHTS Assay for Inhibitors of Histone Lysine Methyltransferase G9a. 8.8% of 350,000 active. Histone-lysine N-methyltransferase EHMT2 (Homo sapiens), Q96KQ7. Potency, µM (doses to about 102 µM), for the others: at the top dose activity, negative = inhibition, most hits filed as inhibitors. G9a H3K9 monomethylation, AlphaScreen, 2 h. AID 504332, 2011; note: % is set by controls: 0 for no effect and ±100 for the full control effect; nearly all actives have a fitted effect of over 75% in size
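Readings reflect AlphaScreen signal from monomethyl-H3K9 antibody detection. HMT at 20 nM; substrate b-H3K9 500 nM; cofactor SAM 20 uM; 2 h RT reaction; compounds tested as titrations in qHTS with 15 min preincubation.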
Sfp inh = qHTS Assay for Inhibitors of Bacillus subtilis Sfp phosphopantetheinyl transferase (PPTase) | 4'-phosphopantetheinyl transferase ffp (Bacillus subtilis), Q9F4F7 | Biochemical Sfp PPTase activity, qHTS | Potency, µM, without a hit: largest response in the series, negative = inhibition, hits mostly inhibitors | 3.5% of 310,000 active;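 note: the enzyme is Sfp with the accession as filed and its product quenches rhodamine fluorescence; 0% = enzyme reaction without inhibitor and -100% = no enzyme wells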
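Fluorescence-quenching assay with 15 nM Sfp, 5 uM rhodamine-CoA and 12.5 uM BHQ-2-labelled ybbR peptide in pH 7.6 Hepes/MgCl2 buffer. Enzyme was pre-incubated with compound for 15 min at room temperature. Rate was taken from the 30-min fluorescence change (525/598 nm).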
L3MBTL1 inh = qHTS Assay for the Inhibitors of L3MBTL1; Potency, µM (top dose mostly 57.1 µM), for inactives: at the highest dose activity, negative = inhibition, most hits filed as inhibitors; 0.66% of 230,000 active; Lethal(3)malignant brain tumor-like protein 1 (Homo sapiens), Q9Y468; AlphaScreen L3MBTL1–H3K9me1 peptide binding; note: % is set by controls: 0 for no effect and ±100 for the full control effect; nearly all actives have a fitted effect of over 60% in size
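Displacement of a biotinylated histone H3(1-15) peptide monomethylated at Lys9 (75 nM) from L3MBTL1 (50 nM) was measured by AlphaScreen after a 30 min room-temperature compound incubation; cefsulodin titration served as intraplate control.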
JMJD2A Tudor = qHTS Assay for Inhibitors of JMJD2A-Tudor Domain; Lysine-specific demethylase 4A (Homo sapiens), O75164; AlphaScreen JMJD2A-Tudor / H3K4me3 peptide binding; Potency, µM (doses to about 114 µM), for the others: at the top dose activity change, negative = inhibition, most hits filed as inhibitors; 4.4% of 390,000 active; note: % is set by controls: 0 for no effect and ±100 for the full control effect; nearly all actives have a fitted effect of over 50% in size
Target sequence (O75164 whole entry, looked up, the tested form may be a part): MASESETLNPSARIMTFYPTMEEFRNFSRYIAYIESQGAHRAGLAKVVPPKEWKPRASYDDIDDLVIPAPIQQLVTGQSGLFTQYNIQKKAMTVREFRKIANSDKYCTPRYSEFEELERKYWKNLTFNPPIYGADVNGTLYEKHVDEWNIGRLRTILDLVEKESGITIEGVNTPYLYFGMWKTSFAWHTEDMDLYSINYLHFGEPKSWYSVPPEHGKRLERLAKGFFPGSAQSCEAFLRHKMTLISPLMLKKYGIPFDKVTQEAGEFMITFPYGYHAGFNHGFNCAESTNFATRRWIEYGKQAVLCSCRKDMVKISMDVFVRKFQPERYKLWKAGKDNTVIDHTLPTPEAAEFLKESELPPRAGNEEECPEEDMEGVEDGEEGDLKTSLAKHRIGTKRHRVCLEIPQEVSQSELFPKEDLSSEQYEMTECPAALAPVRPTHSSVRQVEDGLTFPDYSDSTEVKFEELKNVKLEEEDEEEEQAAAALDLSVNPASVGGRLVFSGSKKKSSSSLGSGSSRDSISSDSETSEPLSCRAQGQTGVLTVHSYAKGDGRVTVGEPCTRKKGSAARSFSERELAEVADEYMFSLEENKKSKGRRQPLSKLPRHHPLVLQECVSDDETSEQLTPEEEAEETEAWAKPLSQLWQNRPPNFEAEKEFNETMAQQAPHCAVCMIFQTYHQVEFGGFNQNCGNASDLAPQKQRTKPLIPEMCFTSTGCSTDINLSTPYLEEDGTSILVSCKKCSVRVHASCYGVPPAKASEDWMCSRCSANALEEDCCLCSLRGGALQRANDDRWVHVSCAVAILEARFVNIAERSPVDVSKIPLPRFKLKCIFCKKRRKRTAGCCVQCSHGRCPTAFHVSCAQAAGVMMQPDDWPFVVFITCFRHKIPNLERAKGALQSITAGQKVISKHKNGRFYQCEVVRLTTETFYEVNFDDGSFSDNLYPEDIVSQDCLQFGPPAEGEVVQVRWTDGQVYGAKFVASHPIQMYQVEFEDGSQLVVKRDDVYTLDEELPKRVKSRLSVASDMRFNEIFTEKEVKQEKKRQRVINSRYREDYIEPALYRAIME
BAZ2B block = qHTS Assay for Inhibitors of BAZ2B; AlphaScreen BAZ2B-H3K14Ac peptide displacement; Bromodomain adjacent to zinc finger domain protein 2B (Homo sapiens), Q9UIF8; 4.4% of 360,000 active; Potency, µM (series often up to 114 µM), for inactives: at the highest dose activity change, negative = inhibition, most hits filed as inhibitors; note: % is set by controls: 0 for no effect and ±100 for the full control effect; nearly all actives have a fitted effect of over 60% in size
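In this displacement format the biotinylated H3(5-23) peptide acetylated at Lys14 serves as ligand at 50 nM, with BAZ2B at 50 nM in PBS pH 7.4 containing 0.01% Tween-20. Donor and acceptor beads are 10 ug/mL final.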
HP1b chromo inh = HTS for Inhibitors of HP1-beta Chromodomain Interactions with Methylated Histone Tails; AlphaScreen HP1-beta / biotin-H3K9me3 peptide binding; Potency, µM (doses to about 114 µM), for the others: at the highest dose activity change, negative = inhibition, actives largely listed as inhibitors; 0.56% of 390,000 active; AID 540317, 2011; note: nearly all actives have a fitted effect of over 70% in size
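Compound inhibition of the preformed complex between 50 nM HP1-beta and 50 nM biotinylated H3K9me3 peptide was read by AlphaScreen. Buffer was PBS pH 7.4 with 0.01% Tween-20. Incubations ran 30 min at room temperature, with 10 ug/mL donor/acceptor beads.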
Numbers without * were called inactive; ? = inconclusive; nt = no result given; [ ] = remark or other dose. Sampled rows, rich in hits. Any-hit rate of the full collection: about 12%. Calls come from the whole dose curve; as a rule, active = well fitted curve in the direction sought with a large enough effect; inconclusive = small, poorly fitted or top-dose-only effect, or another doubt; inactive = no such curve, though single readings can be large; an effect the other way counts as inactive or inconclusive. Potency is the fitted concentration of half-maximal effect.

SMILES	G9a block	Sfp inh	L3MBTL1 inh	JMJD2A Tudor	BAZ2B block	HP1b chromo inh
Cc1ccc(-c2cc(C(=O)Nc3nccs3)c3ccccc3n2)o1	4.47µM*	?	?	?	-36.3%	17.0%
CCN(CCCCO)c1nc(C)nc2c1c(C)c(C)n2-c1c(C)cc(C)cc1C	nt	-15.2%	nt	nt	nt	nt
CCCCN1CCC(n2c(=O)[nH]c3ccccc32)CC1	9.47µM*	nt	nt	nt	nt	nt
CC1=CC(c2ccccc2)n2ncnc2N1 (stereo not given)	nt	nt	nt	-4.1%	nt	41.7%
COc1ccccc1C1NC=C([N+](=O)[O-])C=C1[N+](=O)[O-] (stereo not given)	3.55µM*	?	-6.0%	?	44.7µM*	?
NS(=O)(=O)c1ccc(CCNC(=O)CCCCCNc2nc(=S)[nH]c3ccccc23)cc1	50.1µM*	3.9%	?	nt	1.5%	nt
COc1ccccc1NC(=O)CN1CCN(c2ccc(F)cc2)CC1	nt	nt	nt	?	nt	3.4%
Cc1c(NC(=O)Nc2ccccc2C(F)(F)F)sc2nc3n(c(=O)c12)CCC(C)CC3 (stereo not given)	-3.1%[59 µM]	nt	nt	-1.1%	-8.1%	35.7%
COc1ccc(-c2cc(C(F)(F)F)nc(SCC(=O)NCc3ccc(OC)c(OC)c3)n2)cc1	-10.4%[59 µM]	nt	nt	-22.3%	3.5%	52.8%
COc1ccc(S(=O)(=O)NCc2ccccn2)c(C)c1C	nt	1.1%	1.1%	9.6%	11.6%	24.0%
N#Cc1cccc(NC(=O)N2CCCC3(CCN(C(=O)c4ccco4)CC3)C2)c1	-9.5%[12.7 µM]	-1.6%	nt	nt	nt	nt
COc1ccc(N2CCN(C(=O)C(=O)c3c[nH]c4ccccc34)CC2)cc1	44.7µM*	18.0%	nt	?	?	-9.3%[57 µM]
Cc1cccn2c(=O)c(/C=C(\C#N)c3nc4ccccc4s3)c(Oc3ccc(Br)cc3)nc12	?	nt	nt	-15.5%	1.6%	48.8%
O=C(O)CCCCCNS(=O)(=O)c1c(Cl)cccc1Cl	-29.1%[12.7 µM]	5.5%	-1.7%	-18.9%	-8.4%	36.6%
O=C(CCN1N=C(c2ccccc2)CCC1=O)NCCCN1CCOCC1	50.1µM*	8.2%	nt	-4.2%	-0.3%	42.9%
Clc1ccc(-n2cccc2CN2CCc3c([nH]c4ccccc34)C2c2ccccn2)nc1 (stereo not given)	17.8µM*	-13.1%	?	35.5µM*	25.1µM*	-10.1%
CCOc1ccc2ncc(S(=O)(=O)c3ccccc3)c(N3CCN(c4ccccc4)CC3)c2c1	nt	nt	nt	?	nt	-15.2%
Cc1ccccc1C(=O)Nc1sc(C)c(C)c1C(=O)c1ccccc1	10µM*	31.6µM*	-15.0%	?	?	?
COc1ccc(C(=O)N2CCCC(Nc3ccc(F)c(F)c3)C2)c(OC)n1 (stereo not given)	4.8%	14.8%	nt	-24.3%	-19.0%	6.0%
CNC(=S)N/N=C/c1ccc(-c2cccc(C(=O)O)c2)o1	3.1%[12.7 µM]	?	nt	-21.7%	-17.1%	13.8%
COc1ccc(Nc2ccc(C(F)(F)F)cc2[N+](=O)[O-])cn1	?	1.7%	nt	56.2µM*	39.8µM*	?
CC12CCC(C[N+](C)(C)C1)C2(C)C (stereo not given)	?	-6.1%	nt	22.4µM*	-7.7%	-26.3%
O=C(Nc1ccc(N2CCOCC2)c(S(=O)(=O)Nc2ccc(Cl)cc2)c1)c1cnccn1	nt	5.62µM*	-8.7%	-30.6%	?	?
CCOC(=O)C1CCCN(c2c(C(=O)c3ccccc3)cnc3ccc(OC)cc23)C1 (stereo not given)	56.2µM*	-3.6%	nt	-31.7%	?	38.9%
CCn1cc(C(=O)N2CCN(c3ccccc3F)CC2)c(=O)c2cc(S(=O)(=O)N(C)C3CCCCC3)ccc21	?	nt	nt	-25.3%	nt	6.0%
SMILES	G9a block	Sfp inh	L3MBTL1 inh	JMJD2A Tudor	BAZ2B block	HP1b chromo inh
O=C(c1ccco1)N1CCN(C(=O)c2cc(-c3ccccn3)nc3ccc(Cl)cc23)CC1	?	15.8µM*	9.4%[11.4 µM]	-6.3%[57.1 µM]	-30.3%	-15.4%
CN(Cc1ccccc1)c1ccc(-c2nc(-c3ccccn3)no2)cc1[N+](=O)[O-]	?	nt	nt	5.6%	3.6%	40.0%
O=C(COC(=O)/C=C/c1ccc(Br)o1)Nc1ccccc1F	?	4.0%	?	nt	56.2µM*	nt
CCC(C)NC(=O)Cn1c(=O)ccc2cc(S(=O)(=O)N3CCCC3)ccc21 (stereo not given)	12.4%[59 µM]	nt	nt	-1.0%	3.4%	11.4%[57 µM]
N#CC(c1ccccn1)c1ncc(C(F)(F)F)cc1Cl (stereo not given)	26.6%[12.7 µM]	0.7%	3.4%	-11.2%	-23.5%	32.5%
CCOC(=O)CNC(=O)CSc1ccc2nnc(-c3ccc(F)cc3)n2n1	31.6µM*	0.2%	-17.4%	12.4%	1.0%	50.4%
COCCNC(=O)COC(=O)CSCc1nc2ccccc2s1	79.4µM*	14.4%	-6.0%	-14.8%	8.5%	19.2%
CCCCC1CCC(C(=O)N2CC(=O)Nc3ccc(Cl)cc3C2c2ccc(F)cc2)CC1 (stereo not given)	-7.2%[59 µM]	nt	nt	-23.9%	-16.9%	4.1%
C=C1c2ccccc2O[C@H](C(=O)OCC)C1OC (mixture of isomers)	-27.4%	4.6%	nt	nt	nt	nt
COc1ccc(NC(=S)Nc2ccc3nsnc3c2)cc1	2µM*	56.2µM*	-5.8%	?	-36.4%	?
CC(=O)OCc1nc2sc(C)c(C)c2c(=O)[nH]1	19.7%[59 µM]	1.8%	-2.9%	-4.1%	7.2%	70.7%
O=C(OCCN1CCOCC1)c1ccc(OCCN2CCOCC2)cc1	50.1µM*	0.8%	nt	?	-36.6%	16.1%
CSCc1nc2sc(C(=O)Nc3nc(C)cs3)c(C)c2c(=O)[nH]1	44.7µM*	-13.3%	-11.8%	-13.8%	?	35.9%
O=c1c(-c2ccc(Cl)cc2)nc2cnc(N3CCOCC3)nc2n1Cc1ccc(F)cc1	23.8%[0.501 µM]	20.5%	nt	nt	nt	nt
COC(=O)c1cc(-c2ccc(C)cc2)c2c(=O)n(C)c(=O)n(C)c2n1	9.6%[59 µM]	nt	nt	-6.7%	2.0%	34.5%
COC(=O)C1=C(C)N(c2ccccc2)/C(=C/c2ccco2)C1=O	nt	-9.0%	4.1%	-6.9%	-5.8%	17.8%
C/C=C/c1ccc(OCc2cc(=O)n3cc(C)ccc3n2)c(OC)c1	nt	-9.6%	-23.7%	-31.2%	?	19.9%
